Test results as given in PubChem BioAssay AID1159580 (chemical genetic matrix, 2015).
The campaign covered roughly 5,500 compounds. About 2,000 (36%) were called active. Another 18% or so got no clear call; they are omitted. No stated cut-off is given here; in the data, active means normalized growth mostly below about 0.91 (no sharp cut-off); inconclusive means no clear call, values can overlap the other calls; inactive means mostly above about 0.92. The list shows a part of the results.

Experiment: chemical genetic growth profiling, strain panel (AID 1159580);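 further: tested at 20 µM; growth read once vehicle control cultures reached saturation at 30 °C; 1 = growth at the plate median or of vehicle wells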
Details: growth OD

Measured: normalized growth

COC(=O)c1c(C)cc(OC)cc1O
inactive: S. cerevisiae deletion strains, locus YJR075W, strain HOC1, stronger effect = lower value 0.974 | S. cerevisiae deletion strains, locus YKL009W, strain mrt4, stronger effect = lower value 0.964 | S. cerevisiae deletion strains, locus YKL068W, stronger effect = lower value 0.995 | S. cerevisiae deletion strains, locus YKL085W, strain MDH1 (second series), stronger effect = lower value 0.978 | S. cerevisiae deletion strains, locus YKL085W, strain MDH1, stronger effect = lower value 0.978 | S. cerevisiae deletion strains, locus YKL160W, strain elf1, stronger effect = lower value 0.971 | S. cerevisiae deletion strains, locus YKL190W, strain CNB1, stronger effect = lower value 0.991 | S. cerevisiae deletion strains, locus YKR001C, strain vps1, stronger effect = lower value 0.959 | S. cerevisiae deletion strains, locus YKR026C, strain gcn3, stronger effect = lower value 0.972 | S. cerevisiae deletion strains, locus YKR091W, strain srl3, stronger effect = lower value 0.974 | S. cerevisiae deletion strains, locus YLL001W, strain dnm1, stronger effect = lower value 0.973 | S. cerevisiae deletion strains, locus YLL026W, stronger effect = lower value 0.981 | S. cerevisiae deletion strains, locus YLL041C, strain sdh2, stronger effect = lower value 1 | S. cerevisiae deletion strains, locus YLR027C, strain aat2, stronger effect = lower value 0.967 | S. cerevisiae deletion strains, locus YLR039C, strain RIC1, stronger effect = lower value 0.995 | S. cerevisiae deletion strains, locus YLR058C, strain SHM2, stronger effect = lower value 0.998 | S. cerevisiae deletion strains, locus YLR102C, strain apc9, stronger effect = lower value 0.981 | S. cerevisiae deletion strains, locus YLR113W, strain HOG1, stronger effect = lower value 1.02 | S. cerevisiae deletion strains, locus YLR221C, strain rsa3, stronger effect = lower value 0.959 | S. cerevisiae deletion strains, locus YLR258W, strain gsy2, stronger effect = lower value 0.974 | S. cerevisiae deletion strains, locus YLR262C, strain YPT6 (second series), stronger effect = lower value 1.02 | S. cerevisiae deletion strains, locus YLR262C, strain YPT6, stronger effect = lower value 1.01 | S. cerevisiae deletion strains, locus YLR268W, strain sec22, stronger effect = lower value 0.989 | S. cerevisiae deletion strains, locus YLR320W, strain mms22, stronger effect = lower value 0.947 | S. cerevisiae deletion strains, locus YLR330W, strain CHS5, stronger effect = lower value 0.993 | S. cerevisiae deletion strains, locus YLR342W, strain FKS1 (second series), stronger effect = lower value 1 | S. cerevisiae deletion strains, locus YLR342W, strain FKS1, stronger effect = lower value 0.989 | S. cerevisiae deletion strains, locus YLR357W, strain rsc2, stronger effect = lower value 0.983 | S. cerevisiae deletion strains, locus YLR370C, strain arc18, stronger effect = lower value 0.986 | S. cerevisiae deletion strains, locus YLR371W, strain rom2, stronger effect = lower value 0.989 | S. cerevisiae deletion strains, locus YLR384C, strain iki3, stronger effect = lower value 0.976 | S. cerevisiae deletion strains, locus YLR418C, strain cdc73, stronger effect = lower value 0.941 | S. cerevisiae deletion strains, locus YML016C, strain PPZ1, stronger effect = lower value 0.982 | S. cerevisiae deletion strains, locus YML032C, strain rad52, stronger effect = lower value 0.976 | S. cerevisiae deletion strains, locus YML120C, strain ndi1, stronger effect = lower value 0.988 | S. cerevisiae deletion strains, locus YML124C, strain tub3, stronger effect = lower value 0.984 | S. cerevisiae deletion strains, locus YMR058W, strain fet3, stronger effect = lower value 0.978 | S. cerevisiae deletion strains, locus YMR078C, strain ctf18, stronger effect = lower value 0.981 | S. cerevisiae deletion strains, locus YMR125W, strain sto1, stronger effect = lower value 0.993 | S. cerevisiae deletion strains, locus YMR129W, stronger effect = lower value 0.993 | S. cerevisiae deletion strains, locus YMR205C, strain PFK2, stronger effect = lower value 0.95 | S. cerevisiae deletion strains, locus YMR223W, strain ubp8, stronger effect = lower value 0.971 | S. cerevisiae deletion strains, locus YMR231W, strain pep5, stronger effect = lower value 1 | S. cerevisiae deletion strains, locus YMR263W, strain SAP30, stronger effect = lower value 0.982 | S. cerevisiae deletion strains, locus YMR307W, strain GAS1, stronger effect = lower value 1.03 | S. cerevisiae deletion strains, locus YNL067W, strain RPL9B, stronger effect = lower value 0.994 | S. cerevisiae deletion strains, locus YNL071W, strain lat1, stronger effect = lower value 0.98 | S. cerevisiae deletion strains, locus YNL128W, strain TEP1, stronger effect = lower value 1.01 | S. cerevisiae deletion strains, locus YNL153C, strain GIM3, stronger effect = lower value 0.988 | S. cerevisiae deletion strains, locus YNL183C, strain NPR1, stronger effect = lower value 0.979 | S. cerevisiae deletion strains, locus YNL209W, strain ssb2, stronger effect = lower value 0.999 | S. cerevisiae deletion strains, locus YNL233W, strain BNI4, stronger effect = lower value 0.992 | S. cerevisiae deletion strains, locus YNL248C, strain rpa49, stronger effect = lower value 0.982 | S. cerevisiae deletion strains, locus YNL250W, strain rad50, stronger effect = lower value 0.979 | S. cerevisiae deletion strains, locus YNL271C, strain bni1, stronger effect = lower value 0.978 | S. cerevisiae deletion strains, locus YNL298W, strain CLA4, stronger effect = lower value 0.996 | S. cerevisiae deletion strains, locus YNL307C, strain MCK1, stronger effect = lower value 0.914 | S. cerevisiae deletion strains, locus YNL322C, strain KRE1 (second series), stronger effect = lower value 0.953 | S. cerevisiae deletion strains, locus YNL322C, strain KRE1, stronger effect = lower value 0.997 | S. cerevisiae deletion strains, locus YNR049C, strain mso1, stronger effect = lower value 0.998 | S. cerevisiae deletion strains, locus YNR052C, strain pop2, stronger effect = lower value 1 | S. cerevisiae deletion strains, locus YOL006C, strain TOP1, stronger effect = lower value 0.848 | S. cerevisiae deletion strains, locus YOL012C, strain htz1 0.923 | S. cerevisiae deletion strains, locus YOL147C, strain pex11, stronger effect = lower value 0.978 | S. cerevisiae deletion strains, locus YOR001W, strain rrp6, stronger effect = lower value 0.985 | S. cerevisiae deletion strains, locus YOR061W, strain CKA2, stronger effect = lower value 1.01 | S. cerevisiae deletion strains, locus YOR069W, strain VPS5, stronger effect = lower value 0.995 | S. cerevisiae deletion strains, locus YOR070C, strain gyp1, stronger effect = lower value 0.971 | S. cerevisiae deletion strains, locus YOR080W, strain dia2, stronger effect = lower value 0.982 | S. cerevisiae deletion strains, locus YOR083W, strain WHI5, stronger effect = lower value 0.96 | S. cerevisiae deletion strains, locus YOR106W, strain vam3, stronger effect = lower value 0.978 | S. cerevisiae deletion strains, locus YOR136W, strain idh2, stronger effect = lower value 0.995 | S. cerevisiae deletion strains, locus YOR144C, strain elg1, stronger effect = lower value 0.99 | S. cerevisiae deletion strains, locus YOR184W, strain ser1, stronger effect = lower value 0.922 | S. cerevisiae deletion strains, locus YOR231W, strain MKK1, stronger effect = lower value 1.03 | S. cerevisiae deletion strains, locus YOR265W, strain rbl2, stronger effect = lower value 0.965 | S. cerevisiae deletion strains, locus YOR270C, strain vph1, stronger effect = lower value 0.891 | S. cerevisiae deletion strains, locus YOR290C, strain snf2, stronger effect = lower value 0.977 | S. cerevisiae deletion strains, locus YOR316C, strain cot1, stronger effect = lower value 0.988 | S. cerevisiae deletion strains, locus YPL051W, strain arl3, stronger effect = lower value 0.954 | S. cerevisiae deletion strains, locus YPL055C, strain LGE1, stronger effect = lower value 1 | S. cerevisiae deletion strains, locus YPL078C, strain atp4, stronger effect = lower value 0.917 | S. cerevisiae deletion strains, locus YPL106C, strain sse1, stronger effect = lower value 0.929 | S. cerevisiae deletion strains, locus YPL240C, strain hsp82, stronger effect = lower value 0.974 | S. cerevisiae deletion strains, locus YPL241C, strain CIN2, stronger effect = lower value 0.994 | S. cerevisiae deletion strains, locus YPL256C, strain CLN2, stronger effect = lower value 1.03 | S. cerevisiae deletion strains, locus YPR119W, strain clb2, stronger effect = lower value 0.972 | S. cerevisiae deletion strains, locus YPR141C, strain kar3, stronger effect = lower value 0.98 | S. cerevisiae deletion strains, locus YPR163C, strain tif3, stronger effect = lower value 1 | S. cerevisiae deletion strains, locus YPR167C, strain met16, stronger effect = lower value 0.982 | S. cerevisiae deletion strains, strain wtn01, stronger effect = lower value 0.964 | S. cerevisiae strains, strain wild type, stronger effect = lower value 1
